Compound activity deposited in PubChem BioAssay by National Center for Advancing Translational Sciences (NCATS).
Sampled rows, rich in hits. Any-hit rate of the full collection: about 18%.
DT40 TDP1 CPT = DT40-hTDP1 cell growth loss with CPT; chicken DT40 Tdp1-/-;hTDP1 cells + 20 nM CPT, ATP luminescence, 48 h; Potency, µM (top dose mostly 46.2 µM), most hits filed as inhibitors; actives 12% (n = 420,000); note: nearly all actives have a fitted effect of over 55% in size
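Chicken DT40 Tdp1-/- cells stably complemented with human TDP1 were seeded at 400 cells/well in medium containing 20 nM camptothecin, exposed to pin-transferred compounds, and grown at 37 °C for at least 48 hr. Viability was read as ATP luminescence.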
IL-1B inflam inh = inflammasome signaling inhibition, IL-1 beta readout | activity change, % at 57.5 µM | AID 743279 | THP-1 LPS/ATP IL-1B secretion, AlphaLISA, 16 h; stronger effect = lower value | actives 4.7% (n = 360,000); in the data active = activity change below about -50%; inconclusive = mostly about -30% to -49%
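Secreted IL-1B measured by AlphaLISA bead assay after 16 h compound exposure of THP-1 cells; compounds (final up to 57.5 uM) added 1 h before LPS (250 ng/mL) and ATP (1.25 mM) stimulation; lower signal means less secretion.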
TDP1 cell noCPT = qHTS for Inhibitors of human tyrosyl-DNA phosphodiesterase 1 (TDP1): qHTS in cells in absence of CPT; DT40 Tdp1-/- hTDP1 cells, no CPT, ATP luminescence, 48 h; AID 686978, 2013; Potency, µM (doses to about 46.2 µM), usual class: inhibitors; actives 15% (n = 420,000); note: nearly all actives have a fitted effect of over 55% in size
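No-CPT arm: Tdp1-/-;hTDP1 DT40 cells (400/well) plus compounds, incubated ≥48 hr at 37 °C. Readout CellTiter-Glo luminescence.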
Six1-Eya2 blk = Six1/Eya2 interaction inhibition; actives 0.56% (n = 360,000); activity change, % (concentration not given with the values); AID 651725; AlphaScreen GST-Six1/His-Eya2 binding, biochemical; stronger effect = lower value; in the data active = activity change below about -65%; inconclusive = mostly about -30% to -63%
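Six1/Eya2 binding was read as AlphaScreen signal after compounds were pinned into GST-Six1 plus His-tagged Eya2 (5X stock 250/500 nM) in pH 8.0 Tris/NaCl/TCEP buffer, beads added, then incubated 1 h, 37 C, dark.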
TDP1 inh = inhibitors of human tyrosyl-DNA phosphodiesterase TDP1; actives 0.28% (n = 350,000); recombinant TDP1, AlphaScreen DNA substrate cleavage; Potency, µM (titrated, usually from 130 µM), usual class: inhibitors; AID 485290; Q9NUW8; note: nearly all actives have a fitted effect of over 40% in size
Target sequence (Q9NUW8 whole entry, looked up): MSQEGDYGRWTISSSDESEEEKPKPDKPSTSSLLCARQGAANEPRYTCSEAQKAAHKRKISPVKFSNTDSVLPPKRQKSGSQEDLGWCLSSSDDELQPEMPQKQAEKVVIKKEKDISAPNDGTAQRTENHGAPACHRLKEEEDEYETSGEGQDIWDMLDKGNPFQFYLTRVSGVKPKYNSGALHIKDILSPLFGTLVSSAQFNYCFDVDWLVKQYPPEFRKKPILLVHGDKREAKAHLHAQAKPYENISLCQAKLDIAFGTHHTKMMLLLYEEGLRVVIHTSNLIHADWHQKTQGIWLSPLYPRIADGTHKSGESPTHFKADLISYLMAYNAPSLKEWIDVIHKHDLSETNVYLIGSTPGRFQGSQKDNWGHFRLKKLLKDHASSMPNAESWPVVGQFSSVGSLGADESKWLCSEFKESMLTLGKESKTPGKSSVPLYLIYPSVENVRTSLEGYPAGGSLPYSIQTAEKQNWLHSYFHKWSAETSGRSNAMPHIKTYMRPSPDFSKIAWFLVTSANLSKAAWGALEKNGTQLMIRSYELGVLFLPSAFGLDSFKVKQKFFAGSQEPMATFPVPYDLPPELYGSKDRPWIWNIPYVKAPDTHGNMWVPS
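Recombinant E. coli-expressed Tdp1 (1 nM) preincubated with compound 15 min at RT, then 5'-biotin/3'-phosphotyrosine-FITC DNA substrate (15 nM) added for 5 min. AlphaScreen beads (10 ug/ml) added, 10 min RT; tyrosine-FITC cleavage read as signal loss.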
CtBP-E1A inh = inhibitors of CtBP/E1A interaction; AlphaScreen GST-E1A/His-CtBP binding, 1536-well; stronger effect = lower value; activity change, % (test concentration not listed); actives 0.49% (n = 340,000); AID 651724; in the data active = activity change below about -65%; inconclusive = mostly about -30% to -63%
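AlphaScreen with 125 nM GST-E1A and 125 nM His-CtBP (5X stocks) in Tris pH 8.0, 300 mM NaCl, BSA, Tween 20, TCEP. Compounds preincubated 2 h at 37 deg C, then glutathione donor/nickel acceptor beads added for 1 h at 37 deg C in dark.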
Of the large screens only hits and unclear results are named; the others gave an inactive call. Unless noted, calls come from the whole dose curve; as a rule, active = well fitted curve in the direction sought with a large enough effect; inconclusive = small, poorly fitted or top-dose-only effect, or another doubt; inactive = no such curve, though single readings can be large; an effect the other way counts as inactive or inconclusive.

O=C(NC1CCCCC1)N1Cc2cc(N3CCOCC3)ccc2-n2nncc2C1	none (no result: TDP1 inh)
Cc1noc(C)c1CC(=O)N1CCCC(N2CCN(c3ccccc3F)CC2)C1 (centres undefined)	none (no result: TDP1 inh)
CC(=O)O[C@H]1C[C@H](O[C@H]2[C@@H](O)C[C@H](O[C@H]3[C@@H](O)C[C@H](O[C@H]4CC[C@@]5(C)[C@H](CC[C@@H]6[C@@H]5C[C@@H](O)[C@]5(C)[C@@H](C7=CC(=O)OC7)CC[C@]65O)C4)O[C@@H]3C)O[C@@H]2C)O[C@H](C)[C@H]1O[C@@H]1O[C@H](CO)[C@@H](O)[C@H](O)[C@H]1O	DT40 TDP1 CPT 0.376µM, TDP1 cell noCPT 0.335µM (no result: IL-1B inflam inh, Six1-Eya2 blk, TDP1 inh, CtBP-E1A inh)
CCCCNc1ccncc1S(=O)(=O)NC(=O)NC(C)C	none
O=C(CC[N+](=O)[O-])OCC1OC(O)C(OC(=O)CC[N+](=O)[O-])[C@@H](OC(=O)CC[N+](=O)[O-])C1OC(=O)CC[N+](=O)[O-] (some centres undefined)	DT40 TDP1 CPT inconclusive, TDP1 cell noCPT 5.8µM (no result: IL-1B inflam inh, Six1-Eya2 blk, CtBP-E1A inh)
CNC(C)C(O)c1ccc(O)cc1 (centres undefined)	none (no result: IL-1B inflam inh, Six1-Eya2 blk, TDP1 inh, CtBP-E1A inh)
O=C(NC(=O)c1c(F)cccc1F)Nc1ccc(Cl)c(Oc2ncc(C(F)(F)F)cc2Cl)c1	none (no result: IL-1B inflam inh, Six1-Eya2 blk, CtBP-E1A inh)
O=Nc1c(O)c2ccccc2c2ccccc12	DT40 TDP1 CPT 1.8µM, IL-1B inflam inh -76, TDP1 cell noCPT 3.3µM (no result: TDP1 inh)
CC(Cc1ccccc1)[n+]1cc(/N=C(\[O-])Nc2ccccc2)on1 (centres undefined)	none
O=[N+]([O-])c1ccc(Oc2ccc(N=C=S)cc2)cc1	DT40 TDP1 CPT inconclusive, TDP1 cell noCPT 11.9µM (no result: IL-1B inflam inh, Six1-Eya2 blk, TDP1 inh, CtBP-E1A inh)
COc1ccc(CCCc2nnc(SCC(=O)Nc3ccc(C)c(C)c3)o2)cc1	DT40 TDP1 CPT inconclusive, TDP1 cell noCPT inconclusive
CC(C)n1c(O)c(C2c3cc(Cl)ccc3Oc3[nH]c(=O)n(C(C)C)c(=O)c32)c(=O)[nH]c1=O (centres undefined)	DT40 TDP1 CPT 2.9µM, IL-1B inflam inh -99, TDP1 cell noCPT 2.9µM
CCOc1ccc(CC2C(=O)NC(=O)N(c3ccc(CC)cc3)C2=O)cc1 (centres undefined)	none
CCn1c(O)c(N=Nc2cccc(S(=O)(=O)N3CCOCC3)c2)c(=O)n(CC)c1=S	IL-1B inflam inh inconclusive
COc1cc2c(cc1OC)C13CCN4CC5=CCOC(CC(=O)O)C(C5CC41)C3N2 (centres undefined)	none (no result: TDP1 inh)
CN1CC(C(=O)c2ccc(F)cc2)C(c2c(F)cccc2Cl)C1 (centres undefined)	none
C=CCn1c(O)c(C(CC)=NC2CC2)c(=O)[nH]c1=O	none
C#C[C@]1(O)CCC2C3C(CC[C@@]21C)[C@@]1(C)CC[C@@H](O)CC1=C[C@H]3O (some centres undefined)	DT40 TDP1 CPT inconclusive, TDP1 cell noCPT 23µM
CC(=O)OC1CC(OC2C(O)CC(OC3C(O)CC(OC4CCC5(C)C(CCC6C5CCC5(C)C(C7=CC(=O)OC7)CCC65O)C4)OC3C)OC2C)OC(C)C1OC1OC(CO)C(O)C(O)C1O (centres undefined)	DT40 TDP1 CPT 0.581µM, IL-1B inflam inh -71.1, TDP1 cell noCPT 0.411µM (no result: TDP1 inh)
C#C[C@]1(O)CCC2C3C(=O)C=C4C=CCC[C@]4(C)C3CC[C@@]21C (some centres undefined)	TDP1 cell noCPT inconclusive (no result: TDP1 inh)
O=C1NC(=O)C(Cc2ccccc2)(Cc2ccccc2)C(=O)N1Cc1ccccc1	DT40 TDP1 CPT 23µM, IL-1B inflam inh -54, TDP1 cell noCPT inconclusive (no result: TDP1 inh)
O=C(/C=C/c1ccc2c(c1)OCO2)c1c(O)n(CCc2ccccc2)c(=O)[nH]c1=O	DT40 TDP1 CPT inconclusive, TDP1 cell noCPT inconclusive
CCN(CC)CCNC(=O)c1nn(-c2ccc(C)cc2)c(=O)c2c1c1ccccc1n2C	TDP1 cell noCPT 21µM
N#Cc1ccc(NC(=O)CN2CCN(C(=O)c3cccs3)CC2)cc1Cl	DT40 TDP1 CPT inconclusive, TDP1 cell noCPT 16µM
O=C1/C(=C\c2ccc([N+](=O)[O-])cc2)N2CCC1CC2	IL-1B inflam inh -64, TDP1 cell noCPT inconclusive
O=P(OC1CCCCC1)(OC1CCCCC1)C(O)c1c(Cl)cccc1Cl (centres undefined)	DT40 TDP1 CPT inconclusive, TDP1 cell noCPT inconclusive
COc1ccc(S(=O)(=O)N(C)C[C@H]2OCCCC[C@@H](C)Oc3ccc(N(C)C)cc3C(=O)N([C@H](C)CO)C[C@@H]2C)cc1	DT40 TDP1 CPT inconclusive, TDP1 cell noCPT 23µM (no result: TDP1 inh)
COC(=O)CCC(=O)Nc1sc(Cc2ccccc2)c(C)c1C(N)=O	DT40 TDP1 CPT 12µM, TDP1 cell noCPT 23µM
